# EP2 modulator: EP2 receptor modulators, cAMP readout, primary screen, cell-based, HTRF cAMP, PGE2 stimulation | EP2-expressing cells, cAMP HTRF FRET, PGE2 co-stimulation | induction, % at 25 µM | hit rate 0.83% among 260,000;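 active = compounds whose cAMP rise, as percent of the full-agonist control response, exceeds 60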;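 also: rat C6 glioma line stably carrying human EP2 under a CMV promoter; the protocol text gives 20 µM as final concentration; 100% = response of wells given 1 µM PGE2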
# CHT PAM: CHT positive allosteric modulators, primary screen, cell-based, membrane potential dye, choline EC20; High affinity choline transporter 1 (Homo sapiens), Q9GZV3; CHT-expressing cells; active compounds read high; LV-AA mutant CHT in HEK293 cells; B-score at 10 µM; hit rate 0.49% among 310,000; AID 488977, 2010;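 active = initial fluorescence not abnormally high and integrated response B-score, plate-corrected, over 3 SD above library mean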
# Target sequence (Q9GZV3 whole entry, looked up): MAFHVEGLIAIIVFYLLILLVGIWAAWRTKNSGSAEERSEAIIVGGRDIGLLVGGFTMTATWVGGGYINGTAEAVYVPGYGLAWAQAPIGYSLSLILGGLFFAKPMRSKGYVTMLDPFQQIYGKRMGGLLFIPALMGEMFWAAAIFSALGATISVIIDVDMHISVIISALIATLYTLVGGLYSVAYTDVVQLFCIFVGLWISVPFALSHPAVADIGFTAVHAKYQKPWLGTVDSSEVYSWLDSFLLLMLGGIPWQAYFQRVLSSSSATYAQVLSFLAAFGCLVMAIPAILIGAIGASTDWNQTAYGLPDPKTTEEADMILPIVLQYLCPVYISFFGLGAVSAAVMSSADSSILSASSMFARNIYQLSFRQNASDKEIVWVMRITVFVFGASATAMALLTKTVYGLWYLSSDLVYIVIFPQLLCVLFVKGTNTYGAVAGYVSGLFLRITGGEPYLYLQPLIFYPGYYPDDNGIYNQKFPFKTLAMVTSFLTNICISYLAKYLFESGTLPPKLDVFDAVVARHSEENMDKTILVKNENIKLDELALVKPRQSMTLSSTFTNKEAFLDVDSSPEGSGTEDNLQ
# EP2 antag: human EP2 receptor antagonists, primary screen, TR-FRET cAMP, C6 glioma cells; Prostaglandin E2 receptor EP2 subtype (Homo sapiens), P43116; C6 glioma cells expressing human EP2; cells stimulated with saturating PGE2; inhibition, % at 25 µM; hit rate 0.52% among 260,000; AID 1422, 2008;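 active = percent inhibition above 40 after rounding to a whole number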;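 also: rat C6 glioma host cells with rolipram phosphodiesterase inhibitor present; the protocol text gives 20 µM as final concentration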
# CHT inh: inhibitors of human choline transporter CHT. CHT-expressing cells, membrane potential dye, choline response; active compounds read low. AID 488975, 2010. B-score at 10 µM. hit rate 0.86% among 310,000;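 active = B-score over 3 SD under the library average, and starting fluorescence ratio not unusually high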;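 also: choline stimulus applied at its EC90 after an EC20 pre-addition; B-score computed on integrated fluorescence ratio after choline addition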
# EP2 confirm: cAMP induction in EP2, EP4, beta2-AR and parental cells, confirmation, counter-screen for EP2 modulator project, cell-based, five parallel assays, C6 glioma, HEK293; shares compounds with EP2 modulator; cAMP HTRF induction; plus low (about EC15) PGE2 agonist; calls only at 20 µM (by protocol); hit rate 47% among 1,300; AID 1080, 2008;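 active = cAMP induction above 50% in the main assay while under 30% in all four parallel counter assays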;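 also: rat C6 glioma cells stably expressing human EP2 receptor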
# The depositor's hits bear a star; i = inactive; . = not tested or not shown; + = active, no number. Hits are enriched below; roughly 2.1% of the tested compounds scored in any of these assays.
SMILES,EP2 modulator,CHT PAM,EP2 antag,CHT inh,EP2 confirm
COc1ccc(C(=O)NCCOC(C)C)cc1OC1CCN(C(C)=O)CC1,.,i,.,i,.
COC(=O)c1cc(Br)c(=O)n(-c2nccs2)c1,65*,i,25,i,i
Cc1oncc1-c1csc(-c2ccccc2Cl)n1,69*,i,7,i,+
Cn1c(=O)c2c(nc(CN3CCN(c4ccccc4)CC3)n2Cc2ccccc2Cl)n(C)c1=O,58,.,6,.,i
COCCCn1c(C)nnc1SCC(=O)Nc1cccc(C)c1C,7,.,7,.,.
CCc1nc(N2CCCCC2)c2oc3ccccc3c2n1,76*,i,8,i,i
COc1ccc(-c2ccc(=O)n(C[C@H](C)NC(=O)C3(c4ccc(Cl)cc4)CC3)n2)cc1,-19,.,16,.,.
O=C(Nc1nc2ccc(F)cc2s1)c1cccc(Cl)c1Cl,0,.,11,.,.
COc1ccc(CCN2C(=O)N(c3ccc(OC)cc3)C(=O)C2CC(=O)Nc2ccccc2)cc1 (configuration not stated),6,i,6,i,.
CCSc1ncnc2sc3c(c12)CCC3,73*,i,12,i,+
N#Cc1nc(COc2ccc(Cl)cc2Cl)oc1N1CCN(c2ccccc2)CC1,-16,i,6,i,.
CCCCOc1ccccc1C1C(C(=O)OC)=C(C)N(C)C(C)=C1C(=O)OC,94*,i,13,i,+
O=C(Oc1ccc(-c2nccc(-c3ccccn3)n2)cc1)c1cccc(C(F)(F)F)c1,67*,i,14,i,i
CCc1nc(SCC(=O)Nc2cccc(C)c2)c2ccccc2n1,20,.,12,.,.
Cc1oc(-c2cccs2)nc1CN1CC[C@@](O)(c2ccccc2)[C@H]2CCCC[C@@H]21,-12,i,1,i,.
COc1cccc(/C=C2/C(=O)NN(c3ccc(I)cc3)C2=O)c1O,-36,.,16,.,.
Nc1nc(Cc2ccccc2)nc(Cc2ccccc2)c1-c1ccccc1,67*,.,39,.,i
C=CCn1c(SCC(=O)NCc2ccco2)nnc1C1CCCCC1,.,i,.,i,.
CC1(C)C=Cc2c(c3c(c4c(=O)c(-c5ccc(O)cc5)coc24)OC(C)(C)CC3)O1,60,i,13,i,i
CCC(=O)N1CCN(c2nc(-c3ccccc3)c3c(c2C#N)CCCC3)CC1,81*,i,14,i,i
Nc1[nH]n2c(=O)c3c(nc2c1N=Nc1ccccc1)CCCC3,90*,i,8,i,+
COc1ccc2cc(C)c3nn(CC(=O)NC(C)C)c(=O)n3c2c1,16,.,.,.,.
CC12CCC(C(=O)N(CSC(=S)N/N=C\c3ccccc3Cl)C1=O)C2(C)C (configuration not stated),70*,i,23,i,i
CCOC(=O)C(C)Sc1nc(-c2ccccc2)nc2ccccc12 (configuration not stated),87*,i,3,i,+
O=C(NCC1CCCO1)C(c1ccccc1)N(C(=O)Cn1nnc2ccccc21)C1CCCCC1 (configuration not stated),-26,.,8,.,.
SMILES,EP2 modulator,CHT PAM,EP2 antag,CHT inh,EP2 confirm
COc1ccc(C(=O)N2N=C(c3ccccc3)CC2(O)C(F)(F)F)cc1 (configuration not stated),83*,.,11,.,+
S=c1[nH]nc(C23CC4CC(CC(C4)C2)C3)n1Cc1ccco1,73*,i,23,i,+
CCOC(=O)c1c(-c2ccc(C)cc2)csc1NC(=O)c1ccc(N2C(=O)CCC2=O)cc1,70*,i,12,i,i
COc1ccc(C(=O)N2CCN(C(=O)c3ccc(OC)c(OC)c3)CC2)cc1,-6,.,11,.,.
Cc1cccc(CS(=O)(=O)c2ncc(Cl)c(C(=O)Nc3nnc(C(C)C)s3)n2)c1,.,i,.,i,.
CC(C)(C)NC(=O)C(Cc1ccccc1)N1C(=O)c2ccccc2C1=O (configuration not stated),.,i,.,i,.
N#Cc1c(-c2cccs2)nc(SCc2ccc(Cl)cc2)[nH]c1=O,75*,.,19,.,i
O=c1[nH]c(N/N=C/c2ccccc2)nc2ccccc12,69*,i,6,i,+
Cc1ccc(C)n1-n1cnc2scc(-c3cccs3)c2c1=O,65*,i,11,i,+
O=C(c1ccccc1O)N1N=C(c2ccccc2)CC1(O)C(F)(F)F (configuration not stated),78*,i,2,i,i
COC(=O)C(C)Sc1ncnc2c1nnn2-c1ccc(F)cc1 (configuration not stated),56,i,-2,i,i
CC(=O)N1N=C(c2ccccc2)CC1c1ccc(F)cc1 (configuration not stated),.,i,.,i,.
COc1ccc(Cl)cc1C(=O)NCc1cnn(C)c1C,37,i,9,i,.
O=C1[C@@H]2CCCN2C(=O)c2ccccc2N1Cc1ccccc1F,-43,.,0,.,.
CCSc1ccccc1C(=O)n1nnc2ccccc21,68*,i,4,i,i
COc1ccc(-c2c(C(C)=O)c(C)nc3sc4c(c23)NC(c2ccccc2)NC4=O)cc1 (configuration not stated),70*,i,10,i,i
CC1Cc2ccccc2N1CC(=O)NC(c1ccccc1)c1ccccc1 (configuration not stated),72*,i,10,i,+
COc1cccc2[nH]c3c(N4CC(C)CC(C)C4)ncnc3c12 (configuration not stated),90*,.,.,.,+
COc1ccc(C(=O)C[n+]2cccc(C(N)=O)c2)cc1,.,i,.,i,.
C=CCc1cc(C(=O)N2CCCCC2)ccc1O,5,i,7,i,.
COc1ccc(C)cc1NC(=O)C1CC(=O)OC12CCCCC2 (configuration not stated),65*,i,10,i,i
CC(=O)Oc1c2c(c3c(c1CC=C(C)C)O[C@]14C(=C[C@@H]5CC1C(C)(C)OC4(C/C=C(\C)C(=O)O)C5=O)C3=O)OC(C)(CCC=C(C)C)C=C2 (some centres not stated),51,.,12,.,i
Cc1ccc(N(Cc2ccccc2)Cc2ccccc2)cc1,52,.,10,.,i
CC(C)OC(=O)CSc1nc(Cc2ccccc2)nc2ccccc12,74*,i,7,i,+
CCOc1ccc(NC(=O)c2sc(NC(=O)c3ccc(F)cc3)c(C(=O)OC)c2C)cc1,8,.,10,.,.
Cc1cc(-c2ccccc2)nc(N2CCC(C(=O)Nc3nnc(C)s3)CC2)n1,23,.,10,.,.
CC(C)C(=O)c1cn(CC(=O)N2CCCCC2)c2ccccc12,-27,.,10,.,.
CCOc1cc(N2CCOCC2)c(OCC)cc1NC(=O)Cc1ccccc1OC,-6,i,11,i,.
CC(C)(C)C1CCC(=NNc2ccc(S(N)(=O)=O)cc2[N+](=O)[O-])CC1 (configuration not stated),68*,i,7,i,+
CC(C)(C)NC(=O)CSc1nc2ccccc2n1CC(=O)N1CCOCC1,-5,.,14,.,.

# Screens as filed in PubChem.
